# In PubChem BioAssay AID1014 (NMMLSC, 2008):
# Calls of active or inactive are those of the source. Cut-off read from the data, not from the text of the source: active = inhibition of mean fluorescence above about 33%; inactive = the rest.
# Test: blockers of bacterial quorum-sensing reporter fluorescence – flow cytometry, SAR analogs, SAR follow-up (AID 1014);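 note: Staphylococcus aureus RN6390 with RNAIII-GFP reporter stimulated by AIP; bacteria incubated with compound for 3 hours at 37 °C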
# Conditions: at 20 µM, stronger effect = higher value; inhibition of percent positive cells: measured here: percent reporter-positive cells
SMILES,inhibition of mean fluorescence,inhibition of percent positive cells
COc1cc(C(=O)NCC(c2cccnc2)N2CCN(c3ccccc3F)CC2)cc(OC)c1OC (stereo unspecified),-57.3% (inactive),-1.5%
CC1CC(C)CN(C(C(=O)Nc2ccc(C(C)C)cc2)c2cc3c(cc2[N+](=O)[O-])OCO3)C1 (stereo unspecified),-12.5% (inactive),-0.1%
CCOC(=O)c1oc2cccc(O)c2c1C,0.4% (inactive),-0.8%
O=C(NCC(c1cccnc1)N1CCc2ccccc21)c1cccc(Br)c1 (stereo unspecified),29.6% (inactive),0.1%
O=CN1CCN(C(C(=O)NC2CCCC2)c2cc3c(cc2[N+](=O)[O-])OCO3)CC1 (stereo unspecified),-8.7% (inactive),-0.6%
CCOC(=O)c1c(-c2cc(Cl)c(OC)c(Cl)c2)oc2ccc(O)cc12,-4.9% (inactive),-0.4%
CC1CCN(C(C(=O)Nc2ccc3c(c2)OCO3)c2ccccc2)CC1 (stereo unspecified),32.4% (active),-0.7%
COc1ccc(C(=O)NCC(c2cccnc2)N2CCN(c3ccccc3F)CC2)cc1OC (stereo unspecified),-7.3% (inactive),-1.8%
Cc1ccc(Nc2nc3c(S(=O)(=O)c4ccc(C(C)(C)C)cc4)nnn3c3ccccc23)cc1,-38.2% (inactive),-1%
CC(=O)c1cc2cc(O)ccc2o1,-1% (inactive),0.8%
CCc1c(C(=O)c2ccccc2)oc2c(C)c3oc(=O)cc(C)c3cc12,-0.6% (inactive),-1.3%
CC1CCN(C(=O)Cn2cc(SCC(=O)Nc3ccc4c(c3)OCO4)c3ccccc32)CC1,-4.6% (inactive),-0.2%
COc1ccc(Nc2nc3c(S(=O)(=O)c4ccc(Cl)cc4)nnn3c3ccccc23)cc1,-19.3% (inactive),-0.9%
CCOc1ccc(Nc2nc3c(S(=O)(=O)c4ccc(Br)cc4)nnn3c3ccccc23)cc1,-22.8% (inactive),-0.3%
CCCCc1oc2ccccc2c1C(=O)c1ccc(O)cc1,84.9% (active),43.2%
CC1CN(CCC(=O)Nc2ccc3c(c2)OCO3)CC(C)O1 (stereo unspecified),14% (inactive),-1.3%
CCc1ccc(S(=O)(=O)c2nnn3c2nc(Nc2ccc(OC)cc2)c2sccc23)cc1,5.8% (inactive),-0.5%
O=C(Nc1ccc2c(c1)OCO2)C(c1ccccc1)N1CCCCC1 (stereo unspecified),40.3% (active),-0.7%
COc1c(F)c(F)c(C(=O)O)c(Nc2ccc(C)cc2C)c1F,67.8% (active),13.3%
O=C(CSc1cn(CC(=O)N2CCCCC2)c2ccccc12)Nc1ccc2c(c1)OCO2,-6.3% (inactive),-0.1%
O=C(NC1CCCCC1)C(c1cc2c(cc1[N+](=O)[O-])OCO2)N1CCCCC1 (stereo unspecified),12% (inactive),-0.2%
CCOC(=O)C1CCN(C(C(=O)Nc2ccc3c(c2)OCO3)c2ccccc2)CC1 (stereo unspecified),-1% (inactive),-0.4%
COc1ccc(OC)c(C(=O)c2coc3ccc(O)cc23)c1,-21.9% (inactive),0%
CC(=O)c1cc2c(cc1NC(=O)CN1CCN(C(c3ccccc3)c3ccccc3)CC1)OCO2,38.7% (active),0.4%
CC1CCN(c2c(NCC3CCC(C(=O)NCc4ccc5c(c4)OCO5)CC3)c(=O)c2=O)CC1 (stereo unspecified),-24.3% (inactive),-0.6%
COc1ccc(C(=O)NCC(c2cccnc2)N2CCN(c3ccccc3F)CC2)cc1 (stereo unspecified),-7.6% (inactive),-0.9%

SMILES,inhibition of mean fluorescence,inhibition of percent positive cells
O=C(CCN1CCN(c2ccccc2)CC1)Nc1ccc2c(c1)OCO2,5.8% (inactive),1.3%
Cc1c(Nc2c(C(=O)O)cc([N+](=O)[O-])cc2[N+](=O)[O-])c(=O)n(-c2ccccc2)n1C,-3.7% (inactive),-0.4%
CCOC(=O)c1cnc2ccc(OC)cc2c1Nc1ccccc1C(=O)O,-23.9% (inactive),-1.3%
COc1ccccc1N1CCN(C(CNC(=O)c2cccc(Cl)c2)c2cccnc2)CC1 (stereo unspecified),72.3% (active),15.4%
COc1c(F)c(F)c(C(=O)O)c(Nc2ccccc2C)c1F,9.6% (inactive),-0.2%
O=C(NC1CCCC1)C(c1cc2c(cc1[N+](=O)[O-])OCO2)N1CCOCC1 (stereo unspecified),-11.5% (inactive),-0.1%
N#Cc1c(NC(=O)CN2C(=O)c3ccccc3C2=O)oc(-c2ccccc2)c1-c1ccccc1,41.7% (active),0.2%
O=C(Nc1ccc2c(c1)OCO2)C(c1ccccc1)N1CCC2(CC1)OCCO2 (stereo unspecified),-2.7% (inactive),-0.2%
COc1cccc(Nc2c(F)c(OC)c(F)c(F)c2C(=O)O)c1,-6.6% (inactive),0%
O=C(NCC(c1cccnc1)N1CCOCC1)c1cccc(Cl)c1 (stereo unspecified),-6.2% (inactive),0.6%
Cc1ccc(S(=O)(=O)c2nnn3c2nc(Nc2cccc(C)c2)c2ccccc23)cc1,5.4% (inactive),1.5%
COc1ccc(Nc2nc3c(S(=O)(=O)c4ccc(C)cc4)nnn3c3ccccc23)cc1,4.9% (inactive),-0.8%
Cc1cccc(OCC(=O)Nc2sc3c(c2C#N)CCCC3)c1C,28.1% (inactive),1.4%
CCOC(=O)c1cnc2ccc(OC(F)(F)F)cc2c1Nc1ccccc1C(=O)O,22.4% (inactive),0.6%
COc1ccc(Nc2nc3c(S(=O)(=O)c4ccc(C)cc4)nnn3c3ccsc23)cc1,-6.2% (inactive),-0.3%
Cc1ccc(Nc2c(F)c(F)c(F)c(F)c2C(=O)O)c(C)c1,4.2% (inactive),-2.3%
Cc1ccc2occ(/C=C/C(=O)c3ccc(O)cc3)c(=O)c2c1,-0.6% (inactive),-0.1%
O=C(NCC(c1cccnc1)N1CCN(c2ccccc2F)CC1)c1ccccc1 (stereo unspecified),-24.2% (inactive),-1.5%
COc1c(F)c(F)c(C(=O)O)c(Nc2cccc(C)c2)c1F,-11.5% (inactive),-1.3%
CCN1CCN(C(CNC(=O)c2ccc(F)cc2)c2cccnc2)CC1 (stereo unspecified),-8.8% (inactive),-0.6%
Cc1ccccc1C(=O)N1CCC(C(=O)Nc2ccc3c(c2)OCO3)CC1,-8.8% (inactive),-0.4%
CCOC(=O)c1cnc2c(OC)cccc2c1Nc1ccccc1C(=O)O,-42.9% (inactive),-1.1%
O=C(CN1CC(c2ccccc2)CC1=O)Nc1ccc2c(c1)OCO2 (stereo unspecified),5.5% (inactive),-0.1%
O=C(NCCN1CCN(c2ccccc2)CC1)c1cccc(Cl)c1,-5.6% (inactive),0%
Cc1ccc(S(=O)(=O)c2nnn3c2nc(Nc2ccc(Oc4ccccc4)cc2)c2cc(Cl)ccc23)cc1,-19.1% (inactive),-0.5%
COC(=O)c1c(C)oc2cc(Br)c(O)cc12,-18% (inactive),-1%

SMILES,inhibition of mean fluorescence,inhibition of percent positive cells
COc1ccc(NC(=O)C(c2cc3c(cc2[N+](=O)[O-])OCO3)N2CC(C)CC(C)C2)cc1 (stereo unspecified),49.3% (active),0.5%
CC(C)c1ccc(NC(=O)C(c2cc3c(cc2[N+](=O)[O-])OCO3)N2CCC(Cc3ccccc3)CC2)cc1 (stereo unspecified),-12% (inactive),-0.4%
COc1ccc(NC(=O)C(c2cc3c(cc2[N+](=O)[O-])OCO3)N2CCCCC2)cc1 (stereo unspecified),-14.1% (inactive),-1.6%
CCOC(=O)C1=C(c2ccccc2)NC(SCC(=O)Nc2sc3c(c2C(=O)OCC)CCCC3)=C(C#N)C1c1ccco1 (stereo unspecified),-27.4% (inactive),0.1%
O=C(Nc1ccc2c(c1)OCO2)C(c1ccccc1)N1CCC(Cc2ccccc2)CC1 (stereo unspecified),63% (active),4.2%
CC(C)c1ccc(NC(=O)C(c2cc3c(cc2[N+](=O)[O-])OCO3)N2CCOCC2)cc1 (stereo unspecified),8.1% (inactive),0.7%
Cc1ccc(Nc2c(C(=O)O)cc([N+](=O)[O-])cc2[N+](=O)[O-])cc1Cl,-19.5% (inactive),-0.4%
N#Cc1c(NC(=O)COC(=O)CN2C(=O)c3ccccc3C2=O)sc2c1CCCC2,-2.3% (inactive),-0.2%
Cc1cc(C)cc(Nc2nc3c(S(=O)(=O)c4ccccc4)nnn3c3ccccc23)c1,0.4% (inactive),0.1%
CC(=O)c1cc2c(O)c(O)ccc2o1,17.9% (inactive),-0.1%
CC1CCCN(C(C(=O)NC2CCCC2)c2cc3c(cc2[N+](=O)[O-])OCO3)C1 (stereo unspecified),14.5% (inactive),-1.7%
CC1CCCN(CCC(=O)Nc2ccc3c(c2)OCO3)C1 (stereo unspecified),-15.3% (inactive),-1.5%
O=C(c1ccco1)c1coc2ccc(O)cc12,-10.7% (inactive),0.2%
COc1ccc(Nc2nc3c(S(=O)(=O)c4ccc(C(C)(C)C)cc4)nnn3c3ccccc23)cc1,-16.7% (inactive),-0.8%
CCc1ccc(S(=O)(=O)c2nnn3c2nc(Nc2ccc(Oc4ccccc4)cc2)c2cc(Cl)ccc23)cc1,-16.6% (inactive),-0.1%
Cc1ccc(S(=O)(=O)c2nnn3c2nc(Nc2ccc(C(C)C)cc2)c2ccccc23)cc1,12.6% (inactive),-1.7%
O=C(Nc1ccc2c(c1)OCCO2)C(c1ccc(F)cc1)N1CCCCC1 (stereo unspecified),12.6% (inactive),-0.6%
COc1cccc(C(=O)NCC(c2cccnc2)N2CCN(c3ccccc3OC)CC2)c1 (stereo unspecified),10.5% (inactive),-0.3%
Cc1oc2ccc(O)cc2c1C(=O)O,-20.2% (inactive),-0.5%
CC(C)c1ccc(S(=O)(=O)c2n[nH]n3c2nc(=O)c2ccccc23)cc1,80.5% (active),22.1%
O=C(NCC(c1cccnc1)N1CCN(c2ccccc2F)CC1)c1ccco1 (stereo unspecified),-27.7% (inactive),-1.9%
COc1c(F)c(F)c(C(=O)O)c(Nc2cc(C)cc(C)c2)c1F,-29.1% (inactive),-2%
CC1CCc2nn(CC(=O)Nc3ccc4c(c3)OCCO4)cc2C1 (stereo unspecified),4.5% (inactive),0%
CC1CCCN(C(C(=O)Nc2ccc(C(C)C)cc2)c2cc3c(cc2[N+](=O)[O-])OCO3)C1 (stereo unspecified),14.1% (inactive),-0.2%
O=C(O)c1ccccc1Nc1ccccc1C(=O)O,5.8% (inactive),-0.5%
CC(C)c1ccc(S(=O)(=O)c2nnn3c2nc(N)c2ccccc23)cc1,11.1% (inactive),0.3%
